According to PubChem BioAssay (Tox21):
“And” between values parts separate entries of the source, which are not always exact repeats. Equal entries are not always repeated. Inconclusive results are not listed. Unmarked numbers belong to inactive results. The source made the active and inactive calls. The call rests on the fitted dose curve.

Experiment: qHTS assay for small molecules that induce genotoxicity in human embryonic kidney cells expressing luciferase-tagged ATAD5 - cell viability (AID 651634); further: nearly all actives have a fitted effect of over 25% in size
Details: HEK293T ATAD5-luc cells viability, CellTiter-Fluor, 15.5 h; series mostly up to 83.3 µM; activity, negative = cytotoxicity: at the top concentration
Outline: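 HEK293T ATAD5-luc cells, 2,000/well; compound 15.5 hr, 37C/5% CO2; CellTiter-Fluor 30 min, 37C; fluorescence read.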
On the % scale 0 is the no-effect control and ±100 the full control effect; potency means the concentration at half of the fitted maximal effect.

Row | SMILES | activity, negative = cytotoxicity | Potency
1 | Oc1ccc(Cl)c2c1CCC2 | -13.9% | 
2 | O=c1[nH]c(=O)n([C@H]2C[C@H](O)[C@@H](CO)O2)cc1/C=C/Br | 2.83% | 
3 | Nc1nc(/C(=C/CC(=O)O)C(=O)N[C@@H]2C(=O)N3C(C(=O)O)=CCS[C@H]23)cs1 | 8.52% | 
4 | SC1CCCCC1 | 13.7% [at 95.3 µM] | 
5 | C[C@H](Cc1ccc(O)c(O)c1)[C@@H](C)Cc1ccc(O)c(O)c1 | 4.93% | 
6 | COc1cccc2c1[C@@H]1CN(CCCCn3c(=O)[nH]c4c(sc5ncc(-c6ccccc6)nc54)c3=O)C[C@@H]1CO2 |  | 26.6 µM (active)
7 | CON=C1C[C@]2(C[C@@H]3C[C@@H](C/C=C(\C)C[C@@H](C)/C=C/C=C4\CO[C@@H]5[C@H](O)C(C)=C[C@@H](C(=O)O3)[C@]45O)O2)O[C@H](/C(C)=C/C(C)C)[C@H]1C |  | 11.9 µM (active) and 8.41 µM (active)
8 | CC(C)[N+]1(C)[C@@H]2CC[C@H]1CC(OC(=O)C(CO)c1ccccc1)C2 (some centres undefined) |  | inactive
9 | CC(C)Cc1ccc([C@H](C)C(=O)O)cc1 | 11.8% | 
10 | Cc1ccc(C(C)(C)c2ccc(C)cc2)cc1 | 8.81% | 
11 | Nc1c(CC(=O)O)cccc1C(=O)c1ccccc1 |  | inactive
12 | CC(=O)NC[C@H]1CN(c2ccc(N3CCOCC3)c(F)c2)C(=O)O1 | -8.48% | 
13 | CCCCCCCCCCCCN1CCCC1=O | 7.3% | 
14 | O=C(O)COc1ccc(C(=O)c2cccs2)c(Cl)c1Cl |  | inactive
15 | O=C1CCC(c2ccc(-n3ccnc3)cc2)=NN1 | 18.4% | 
16 | O=[N+]([O-])c1ccc(O)c2ncccc12 |  | 21.1 µM (active)
17 | CC(C)C[C@H](NC(=O)[C@@H](COC(C)(C)C)NC(=O)[C@H](Cc1ccc(O)cc1)NC(=O)[C@H](CO)NC(=O)[C@H](Cc1c[nH]c2ccccc12)NC(=O)[C@H](Cc1cnc[nH]1)NC(=O)[C@@H]1CCC(=O)N1)C(=O)N[C@@H](CCCN=C(N)N)C(=O)N1CCC[C@H]1C(=O)NNC(N)=O |  | inactive
18 | CC[C@@H](C(=O)[C@@H](C)[C@@H](O)[C@H](C)CCc1ccc(C)c(O)c1C(=O)O)[C@H]1O[C@](CC)([C@H]2CC[C@](O)(CC)[C@H](C)O2)C[C@@H]1C |  | 23.7 µM (active)
19 | CCCCC/C=C\C=C\C(=O)OCC | -20.2% [at 95.3 µM] | 

Row | SMILES | activity, negative = cytotoxicity | Potency
20 | CCCn1c(=O)[nH]c(=O)c2[nH]cnc21 | 8.51% | 
21 | CO[C@H]1C[C@@H]2CC[C@@H](C)[C@@](O)(O2)C(=O)C(=O)N2CCCC[C@H]2C(=O)O[C@H]([C@H](C)C[C@@H]2CC[C@@H](O)[C@H](OC)C2)CC(=O)[C@H](C)C=C(C)[C@@H](O)[C@@H](OC)C(=O)[C@H](C)C[C@H](C)/C=C/C=CC=C1C |  | 29.8 µM (active) and 26.6 µM (active)
22 | CC(=O)OCC(=O)[C@@]1(O)CC[C@H]2[C@@H]3CCC4=CC(=O)CC[C@]4(C)C3=CC[C@@]21C | 7.5% | 
23 | O=C(O)c1ccc(NC2OC[C@@H](O)[C@H](O)[C@H]2O)cc1 (some centres undefined) | 5.1% | 
24 | O=C1CCCCCCCCCCCCCC1 | 15.6% | 
25 | C/C(=C(/CCO)SSCC1CCCO1)N(C=O)Cc1cnc(C)nc1N (centres undefined) |  | inactive
26 | CN(Cc1ccccc1)Cc1ccccc1 | 15.2% | 
27 | CCCCCCCC[N+](C)(C)CCCCCCCC |  | inactive
28 | CO[C@H](C(=O)[C@@H](O)[C@@H](C)O)C1Cc2cc3cc(O[C@H]4C[C@@H](O[C@H]5C[C@@H](O)[C@H](O)[C@@H](C)O5)[C@@H](O)[C@@H](C)O4)c(C)c(O)c3c(O)c2C(=O)[C@H]1O[C@H]1C[C@@H](O[C@H]2C[C@@H](O[C@H]3C[C@](C)(O)[C@H](O)[C@@H](C)O3)[C@H](O)[C@@H](C)O2)[C@H](O)[C@@H](C)O1 (some centres undefined) |  | inactive
29 | CC(C)(O/N=C(\C(=O)N[C@@H]1C(=O)N2C(C(=O)[O-])=C(C[n+]3ccccc3)CS[C@H]12)c1csc(N)n1)C(=O)O | -14.6% [at 39.1 µM] | 
30 | Cc1cccc(C)c1NC(=O)C1CCCCN1C (centres undefined) | 16.6% | 
31 | C[C@@H]1O[C@@H]1P(=O)(O)O | 7.19% | 
32 | c1ccc2c(c1)OCC(CN1CCCCC1)O2 (centres undefined) | 22.1% | 
33 | C=C1C(=C/C=C2\CCC[C@]3(C)[C@@H]([C@H](C)CCCC(C)C)CC[C@@H]23)C[C@@H](O)C[C@@H]1O |  | 23.7 µM (active)
34 | N=C(N)n1cccn1 | -3.33% | 
35 | CCCC(CCC)C(=O)OC1C[C@H]2CC[C@@H](C1)[N+]2(C)C (some centres undefined) |  | inactive
36 | C[N+](C)(C)CCOP(=O)(O)OP(=O)([O-])OC[C@H]1O[C@@H](n2ccc(N)nc2=O)[C@H](O)[C@@H]1O |  | inactive
37 | CN(C)CCC(O)(c1ccccc1)c1ccccc1Cl (centres undefined) | 15.6% | 

Experiment: qHTS assay for small molecule disruptors of the mitochondrial membrane potential - cell viability (AID 720634); further: nearly all actives have a fitted effect of over 20% in size;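 on activity change, negative = cytotoxicity: human HepG2 liver cancer cells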
Details: HepG2 viability, ATP luminescence (CellTiter-Glo), 1 h; series mostly up to 83.2 µM; activity change, negative = cytotoxicity: at the top concentration
Outline: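 Luminescence from CellTiter-Glo (ATP content) gave viability in HepG2 cells, read in the same wells as the MMP dye assay after 1 hr compound exposure at 37 C.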

Row | SMILES | activity change, negative = cytotoxicity | Potency
38 | Oc1ccc(Cl)c2c1CCC2 | -13.3% | 
39 | O=c1[nH]c(=O)n([C@H]2C[C@H](O)[C@@H](CO)O2)cc1/C=C/Br | 7.52% | 
40 | Nc1nc(/C(=C/CC(=O)O)C(=O)N[C@@H]2C(=O)N3C(C(=O)O)=CCS[C@H]23)cs1 | 8.05% | 
41 | SC1CCCCC1 | -6.35% [at 95.3 µM] | 
42 | C[C@H](Cc1ccc(O)c(O)c1)[C@@H](C)Cc1ccc(O)c(O)c1 | -10.1% | 
43 | COc1cccc2c1[C@@H]1CN(CCCCn3c(=O)[nH]c4c(sc5ncc(-c6ccccc6)nc54)c3=O)C[C@@H]1CO2 | -14.5% | 
44 | CON=C1C[C@]2(C[C@@H]3C[C@@H](C/C=C(\C)C[C@@H](C)/C=C/C=C4\CO[C@@H]5[C@H](O)C(C)=C[C@@H](C(=O)O3)[C@]45O)O2)O[C@H](/C(C)=C/C(C)C)[C@H]1C |  | inactive
45 | CC(C)[N+]1(C)[C@@H]2CC[C@H]1CC(OC(=O)C(CO)c1ccccc1)C2 (some centres undefined) |  | inactive
46 | CC(C)Cc1ccc([C@H](C)C(=O)O)cc1 | 7.6% | 
47 | Cc1ccc(C(C)(C)c2ccc(C)cc2)cc1 | 5.13% | 
48 | Nc1c(CC(=O)O)cccc1C(=O)c1ccccc1 |  | inactive
49 | CC(=O)NC[C@H]1CN(c2ccc(N3CCOCC3)c(F)c2)C(=O)O1 | 22.5% | 
50 | CCCCCCCCCCCCN1CCCC1=O | -19.7% | 
51 | O=C(O)COc1ccc(C(=O)c2cccs2)c(Cl)c1Cl |  | inactive
52 | O=C1CCC(c2ccc(-n3ccnc3)cc2)=NN1 | 11.5% | 
53 | O=[N+]([O-])c1ccc(O)c2ncccc12 | -3.05% | 
54 | CC(C)C[C@H](NC(=O)[C@@H](COC(C)(C)C)NC(=O)[C@H](Cc1ccc(O)cc1)NC(=O)[C@H](CO)NC(=O)[C@H](Cc1c[nH]c2ccccc12)NC(=O)[C@H](Cc1cnc[nH]1)NC(=O)[C@@H]1CCC(=O)N1)C(=O)N[C@@H](CCCN=C(N)N)C(=O)N1CCC[C@H]1C(=O)NNC(N)=O |  | inactive
55 | CC[C@@H](C(=O)[C@@H](C)[C@@H](O)[C@H](C)CCc1ccc(C)c(O)c1C(=O)O)[C@H]1O[C@](CC)([C@H]2CC[C@](O)(CC)[C@H](C)O2)C[C@@H]1C |  | 5.96 µM (active)
56 | CCCCC/C=C\C=C\C(=O)OCC | -10.9% [at 95.3 µM] | 

Row | SMILES | activity change, negative = cytotoxicity | Potency
57 | CCCn1c(=O)[nH]c(=O)c2[nH]cnc21 | -5.32% | 
58 | CO[C@H]1C[C@@H]2CC[C@@H](C)[C@@](O)(O2)C(=O)C(=O)N2CCCC[C@H]2C(=O)O[C@H]([C@H](C)C[C@@H]2CC[C@@H](O)[C@H](OC)C2)CC(=O)[C@H](C)C=C(C)[C@@H](O)[C@@H](OC)C(=O)[C@H](C)C[C@H](C)/C=C/C=CC=C1C |  | inactive
59 | CC(=O)OCC(=O)[C@@]1(O)CC[C@H]2[C@@H]3CCC4=CC(=O)CC[C@]4(C)C3=CC[C@@]21C | 0.813% | 
60 | O=C(O)c1ccc(NC2OC[C@@H](O)[C@H](O)[C@H]2O)cc1 (some centres undefined) | -2.82% | 
61 | O=C1CCCCCCCCCCCCCC1 | -19.9% | 
62 | C/C(=C(/CCO)SSCC1CCCO1)N(C=O)Cc1cnc(C)nc1N (centres undefined) |  | inactive
63 | CN(Cc1ccccc1)Cc1ccccc1 | 10.7% | 
64 | CCCCCCCC[N+](C)(C)CCCCCCCC |  | inactive
65 | CO[C@H](C(=O)[C@@H](O)[C@@H](C)O)C1Cc2cc3cc(O[C@H]4C[C@@H](O[C@H]5C[C@@H](O)[C@H](O)[C@@H](C)O5)[C@@H](O)[C@@H](C)O4)c(C)c(O)c3c(O)c2C(=O)[C@H]1O[C@H]1C[C@@H](O[C@H]2C[C@@H](O[C@H]3C[C@](C)(O)[C@H](O)[C@@H](C)O3)[C@H](O)[C@@H](C)O2)[C@H](O)[C@@H](C)O1 (some centres undefined) |  | inactive
66 | CC(C)(O/N=C(\C(=O)N[C@@H]1C(=O)N2C(C(=O)[O-])=C(C[n+]3ccccc3)CS[C@H]12)c1csc(N)n1)C(=O)O | 12.8% [at 39.1 µM] | 
67 | Cc1cccc(C)c1NC(=O)C1CCCCN1C (centres undefined) | 5.24% | 
68 | C[C@@H]1O[C@@H]1P(=O)(O)O | 7.51% | 
69 | c1ccc2c(c1)OCC(CN1CCCCC1)O2 (centres undefined) | 4.41% | 
70 | C=C1C(=C/C=C2\CCC[C@]3(C)[C@@H]([C@H](C)CCCC(C)C)CC[C@@H]23)C[C@@H](O)C[C@@H]1O | -23.6% | 
71 | N=C(N)n1cccn1 | 11.8% | 
72 | CCCC(CCC)C(=O)OC1C[C@H]2CC[C@@H](C1)[N+]2(C)C (some centres undefined) |  | inactive
73 | C[N+](C)(C)CCOP(=O)(O)OP(=O)([O-])OC[C@H]1O[C@@H](n2ccc(N)nc2=O)[C@H](O)[C@@H]1O |  | inactive
74 | CN(C)CCC(O)(c1ccccc1)c1ccccc1Cl (centres undefined) | 8.74% | 
